31 sequences from the supplement of paper PMC3334620 can be followed below.

Over roughly 33,000 sequences, “E-score (-0.5 to 0.5)” has its median near -0.04; the highest 2% begin near 0.36. The sample holds the highest values, similar sequences and a random draw of the others, so the mix is not that of the screen.

The assay addresses T1, Hmlalpha2 (UniProt P0CY09).
T1 sequence: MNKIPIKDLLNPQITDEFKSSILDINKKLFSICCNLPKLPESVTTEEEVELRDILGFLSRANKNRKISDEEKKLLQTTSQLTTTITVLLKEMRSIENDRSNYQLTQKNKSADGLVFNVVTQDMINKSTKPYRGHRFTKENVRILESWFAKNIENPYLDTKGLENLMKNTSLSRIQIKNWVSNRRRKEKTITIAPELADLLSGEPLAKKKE
In words: PBM E-score (8-mer binding enrichment) (E-score (-0.5 to 0.5)); higher = stronger / more preferred TF binding. The conditions noted are these: protein concentration: 200 nM; construct: GST-full length. The procedure, abridged: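 Using PURExpress in vitro transcription/translation, GST-tagged yeast transcription factors were made in full-length or DNA-binding-domain form. These were applied at about 100-200 nM to double-stranded universal all-10-mer Agilent arrays, and bound protein was detected with fluorescent anti-GST. Scans were normalised with masliner before the Universal PBM Analysis Suite assigned E-scores to ungapped eight-base words pooled with their reverse complements.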
Consider GTAATAAA, for which the “PBM E-score” value was 0.35.
As for GAGGAAGC, the figure is -0.231.
As to ACCAAAGG, the “PBM E-score” value was -0.219.
As for CATTTACA, the figure is 0.442.
For AAGTTATG, the “PBM E-score” value came to 0.256.
As for GATTACGC, the figure is 0.345.
Regarding AGCCTAAG, the “PBM E-score” value is -0.223.
As to CGCACCGC, the “PBM E-score” value was -0.177.
Next, TAGACGCA: 0.0971; TACTATAA: 0.171; ATACGCAA: 0.347.
Next, ACTACGTG: 0.144; ACCATTAG: -0.0407.
Take ATAACAGG: the “PBM E-score” value is 0.194.
In the case of ACTTGAGG, the “PBM E-score” value was -0.203.
Next, CAGTACCG: -0.142; AGTGCAGG: -0.159.
Next, CTTGACTC: -0.216.
As for CTGTAACA, the figure is 0.223; as for CTGTAGAC, 0.104; as for CGTGTTAG, 0.431.
With GATTAACA, the “PBM E-score” value is 0.413.
Next, ATACACGG: 0.445; CTCGAGTC: -0.178.
As for CAACATGA, the figure is 0.449.
As to TACGTATA, the “PBM E-score” value is 0.327.
GGTGTTTA: the “PBM E-score” value is 0.112.
Next, AACACGCC: 0.359.
As for ACGAAAGA, the figure is -0.0344; as for ATACGTAT, 0.308.
Next, TCCTATCA: -0.172.
